Assay outcomes from PubChem BioAssay.
The list is not random: actives were taken first. Their share in the collection is about 21%.
Pf growth 48h: inhibits P. falciparum growth in the first generation, 48 h; P. falciparum luciferase growth in erythrocytes, 48 h; Potency, µM (series often up to 28.7 µM), actives largely listed as inhibitors; 5.9% of 310,000 active; AID 504832
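Compounds are pin-transferred into medium, infected erythrocytes (2% hematocrit, 0.1% parasitemia final) are added, and plates sit one parasite generation at 37 C in 5% CO2. Detection reagent is then added and luminescence measured.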
Shiga inhibitor: blocks Shiga toxin action in Vero cells. Vero cells, Shiga toxin protein synthesis inhibition reporter. inhibition, % at 38.7 µM. 9.2% of 290,000 active. AID 2315; in the data active = inhibition mostly above about 28%, no sharp cut-off; inactive = mostly below about 43%
Pf growth 96h: P. falciparum growth inhibition at 96 hours. P. falciparum luciferase reporter growth, 96 h. Potency, µM (highest dose often 28.7 µM), hits mostly inhibitors. 6.9% of 320,000 active
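Two-generation exposure (96 h) targets delayed-death phenotype. Reporter parasites carrying integrated firefly luciferase, in red cells at 2% hematocrit and 0.05% parasitemia final, kept at 37 C, 5% CO2; luminescence loss indicates inhibition.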
Cycloheximide cs: counter-screen for Shiga toxin inhibitors: cycloheximide protein synthesis inhibition | AID 2314 | 12% of 300,000 active | cell reporter, cycloheximide protein synthesis inhibition counterscreen | max response, %; in the data active = max response mostly above about 13%, no sharp cut-off; inactive = mostly below about 14%; also: read at 38.3 µM for the half of the compounds with a filed dose
Large screens that a line does not name were inactive. Unless noted, calls follow the shape of the dose curve; as a rule, active = well fitted inhibition curve with a large enough effect; inconclusive = small, poorly fitted or top-dose-only effect, or another doubt; inactive = no such curve, though single readings can be large or run the other way.

Cc1ccc(/C=C(\C#N)C(=O)Nc2cccc(C)n2)cc1	none
FC(F)Oc1ccc(N=C2SCC3CCCCN23)cc1 (stereo not drawn)	Shiga inhibitor 131, Cycloheximide cs 53
CCCOC(=O)NCCCN(C)C	none (no result: Pf growth 48h, Pf growth 96h)
COc1ccc(-c2cc(C(F)F)n3ncc(C(=O)Nc4cccc(S(=O)(=O)N5CCOCC5)c4)c3n2)cc1	Pf growth 48h inconclusive, Pf growth 96h inconclusive
CN(C(=O)c1ccc(OC2CCN(CCc3ccccc3)CC2)cc1)C1CCOC1 (stereo not drawn)	Pf growth 96h inconclusive
Brc1ccc(OCCCN2CCOCC2)cc1	Cycloheximide cs 14 (no result: Pf growth 48h)
CCCC(=O)Nc1ccc(N2CCOCC2)cc1	none
CCC(C)(C)n1nnnc1C(c1cc2ccc(OC)cc2[nH]c1=O)N1CCN(C2CCCCC2)CC1 (stereo not drawn)	Pf growth 48h 10µM (no result: Pf growth 96h)
COc1ccc(C2=Nn3c(nnc3-c3ccccc3OC)SC2)c(OC)c1	none (no result: Pf growth 48h, Pf growth 96h)
Cn1nnnc1SCC(=O)Nc1nc2c(s1)CCCC2	Shiga inhibitor 69.9, Cycloheximide cs 42.1 (no result: Pf growth 48h)
COc1cc(CN2CCC(n3nccc3NC(=O)CCCc3ccccc3)CC2)ccc1F	Pf growth 48h inconclusive, Pf growth 96h inconclusive
COc1ccccc1N1CCN(C(c2cc3cc(C)ccc3[nH]c2=O)c2nnnn2C2CCCC2)CC1 (stereo not drawn)	Pf growth 48h inconclusive
Cc1ccc2[nH]c(=O)c3cc(C(=O)N(C)Cc4ccco4)sc3c2c1	Cycloheximide cs 23 (no result: Pf growth 48h)
O=C(C1CCC1)N1CCN(c2ccc(C(F)(F)F)cc2[N+](=O)[O-])CC1	none
COc1ccc(CCn2c(C)cc(C(=O)CSc3nnnn3-c3ccccc3)c2C)cc1	none (no result: Pf growth 48h)
O=C(Nc1cccc(Cl)c1)c1ccc(NCC2CCCO2)c([N+](=O)[O-])c1 (stereo not drawn)	Pf growth 96h inconclusive
O=C(Cc1ccc(NC2=NC3CS(=O)(=O)CC3S2)cc1)N1CCN(c2ccc(F)cc2)CC1 (stereo not drawn)	Pf growth 96h 12µM
COCCCNC(=O)CSc1ccsc1[N+](=O)[O-]	none
COc1ccc(NC(=O)NC2CCCCCCC2)c(OC)c1	Shiga inhibitor 45.0, Pf growth 96h inconclusive, Cycloheximide cs 30.3
COc1ccc(/C(C)=N/NS(=O)(=O)c2ccccc2)c(OC)c1	Pf growth 48h inconclusive
CSc1nnc(NC(=O)c2cc(=O)c3cc(C)cc(C)c3o2)s1	Pf growth 96h inconclusive
CCOC(=O)c1sc(NC(=O)c2cccs2)cc1C	Shiga inhibitor 141, Cycloheximide cs 32 (no result: Pf growth 96h)
COc1ccc(C(=O)N[C@H](C(=O)Nc2ccc(OC)nc2)C(C)C)cc1	Cycloheximide cs 15.1 (no result: Pf growth 96h)
CCCCCCn1c2c(c(=N)c3c1CCC3)CCC2	Pf growth 48h 0.208µM
CNC(=O)CC1C(=O)N(c2ccc(Cl)cc2)C(=S)N1CCc1ccc(OC)c(OC)c1 (stereo not drawn)	Pf growth 48h 12µM
O=c1c2cnn(-c3ccccc3)c2nc(-c2cccs2)n1-c1ccc(Br)cc1	none
Cc1c(C(=O)N2CCOCC2)sc(NC(=O)c2ccccc2F)c1C#N	Pf growth 96h inconclusive
CCC(=O)Nc1cccc(-n2nnnc2SCC(=O)c2ccc(C)c(C)c2)c1	Shiga inhibitor 42, Cycloheximide cs 26
CC(=O)N1CCN(c2ccc(NC(=O)c3ccc(OCc4ccccc4)cc3)cc2)CC1	Pf growth 48h inconclusive
CCOC(=O)c1sc(Nc2nc3c(F)cccc3s2)cc1C	Shiga inhibitor 72, Cycloheximide cs 38
COc1ccc(-c2ccc(OC)c(C3C4C=CCCC4(C)C(=O)N3Cc3ccccc3)c2)cc1OC (stereo not drawn)	none (no result: Pf growth 48h, Pf growth 96h)
C[N+]12CCCC[C@@H]1CCC(=C(c1cccs1)c1cccs1)C2 (stereo partly drawn)	Pf growth 48h 4.26µM (no result: Shiga inhibitor, Cycloheximide cs)
COc1cc(C(=O)N/N=C/c2ccccn2)cc(OC)c1OC	Pf growth 48h inconclusive, Pf growth 96h inconclusive
CCOc1ccccc1N1CCN(C(=O)c2ccc(Cl)c(S(=O)(=O)N3CCCCC3)c2)CC1	Pf growth 48h 11.7µM, Pf growth 96h 5.22µM (no result: Shiga inhibitor, Cycloheximide cs)
Nc1nc(SCc2ccc(Cl)cc2)ns1	Shiga inhibitor 68, Pf growth 96h inconclusive, Cycloheximide cs 38
COc1ccc(-c2csc(NC(=O)c3ccccc3NS(=O)(=O)c3ccc(F)c(F)c3)n2)cc1	Pf growth 48h 1.9µM, Pf growth 96h inconclusive
CCOc1cccc(/C(O)=C2/C(=O)C(=O)N(CCOC)C2c2ccco2)c1 (stereo not drawn)	Shiga inhibitor 45, Cycloheximide cs 20
O=C(Nc1ccc(S(=O)(=O)Nc2cnc3ccccc3n2)cc1)c1cccc(OC(F)F)c1	none
Cc1ccc(NC2=C(Cl)C(=O)OC2OC(C)C)cc1 (stereo not drawn)	Pf growth 96h 13.1µM
Cc1ccc(SC[C@H](Cc2ccccc2)N2CCN(CCc3ccccc3)CCC2=O)cc1	Pf growth 48h inconclusive, Pf growth 96h inconclusive
O=C(C1=C(O)C(=O)N(CCN2CCOCC2)C1c1ccc([N+](=O)[O-])cc1)c1cccs1 (stereo not drawn)	none
COc1ccc(-c2cn(Cc3ccc([N+](=O)[O-])cc3)nn2)cc1	Shiga inhibitor 23.9
O=C(COc1ccccc1)Nc1nnc(-c2ccc(F)cc2)o1	Pf growth 96h 12µM
O=S(=O)(Nc1ccc2c(c1)OCCO2)c1cccc2cccnc12	Pf growth 48h inconclusive
Cc1cc(Cl)c(C)c(S(=O)(=O)Oc2ccccc2NC(=O)CCC(=O)O)c1Cl	Pf growth 48h inconclusive (no result: Shiga inhibitor, Cycloheximide cs)
CN(C)CCCOC(=O)COc1ccc(C(C)(C)C)cc1	none
Cc1ccc(/C=C2\SC(=O)N(CCC(=O)N3CCN(C)CC3)C2=O)cc1	Shiga inhibitor 45.0, Pf growth 96h inconclusive, Cycloheximide cs 26.8
Cc1[nH]n(-c2ccccc2)c(=O)c1N=Nc1ccc(F)cc1	Cycloheximide cs 13
CCCCN(C(=O)c1ccc(C#N)cc1)c1c(N)n(CCC)c(=O)[nH]c1=O	none
CCCc1cc(C(=O)Cc2ccc(F)cc2)c(O)cc1O	none (no result: Pf growth 96h)
Cc1ccc2c(c1)C(=O)C(=O)N2CCCOc1ccccc1	Cycloheximide cs 14
COC(=O)CSc1nc2cc(OC)ccc2cc1C#N	Shiga inhibitor 68, Cycloheximide cs 53 (no result: Pf growth 96h)
Cc1ccc(C)c(OCCC(=O)Nc2ccc3c(c2)OCO3)c1	none (no result: Shiga inhibitor, Cycloheximide cs)
NC(=O)c1ccc[n+](CCC[n+]2cccc(C(N)=O)c2)c1	none
CC(C)(C)c1ccc(-c2nc3c(C#N)c(-c4ccc5c(c4)OCO5)ccn3n2)cc1	Pf growth 48h 8.3µM, Pf growth 96h inconclusive
CCNc1nc(NC(C)CC)nc(Oc2ccc(OCC)nn2)n1 (stereo not drawn)	none
COc1ccc(C(=O)NC(C)c2ccc(-n3ccnc3)cc2)c(OC)c1OC (stereo not drawn)	none
